Assay outcomes from PubChem BioAssay.
An excerpt weighted towards active compounds, which were near 5.2% of everything screened.
FBPA coupling cs: coupling enzyme interference in Giardia aldolase counter-screen; hit rate 0.67% among 290,000; AID 2472; activity change, negative = inhibition, % at 58.2 µM, hits read low; coupling enzyme system counterscreen, AmpLite Red fluorescence; in the data active means activity change below about -30%
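Activity here indicates interference with the coupling reaction, not aldolase inhibition. Compounds at 57.5 uM final met coupling enzymes for 10 min at RT; substrate and AmpLite Red detection followed, with a 525/598 nm fluorescence read after 20 min.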
Tau fibril ThT: blocks human tau fibril formation measured by thioflavin T | hit rate 2.1% among 270,000 | P10636 | Potency, µM (titrated, usually from 57.4 µM), usual class: inhibitors | recombinant tau K18 P301L, heparin-induced fibrillization, ThT fluorescence | AID 1460; further: nearly all actives have a fitted effect of over 55% in size
Target sequence (P10636 561-689 P618L limits assumed): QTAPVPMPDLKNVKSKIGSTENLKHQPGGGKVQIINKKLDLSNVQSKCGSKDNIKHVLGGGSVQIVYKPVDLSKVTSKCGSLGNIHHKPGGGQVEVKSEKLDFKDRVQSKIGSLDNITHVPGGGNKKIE
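K18 P301L tau (15 uM + 0.24 uM Alexa 594-tagged), heparin 20 uM, NaOAc pH 7, 6 h 37 C; ThT 30 uM, 1 h RT, ex 450/em 510 nm.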
Tau fibril FP: blocks human tau fibril formation measured by polarization; P10636; K18 P301L tau heparin fibrillization, Alexa594 FP, 6 h; Potency, µM (doses to about 57.7 µM), actives largely listed as inhibitors; hit rate 0.39% among 280,000; AID 1468; further: nearly all actives have a fitted effect of over 55% in size
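K18 P301L tau (15 uM unlabeled/0.24 uM Alexa 594-labeled, final) + compound + heparin 20 uM final; 100 mM NaOAc pH 7; 6 hr 37 C; ThT 30 uM final added, 1 hr RT; FP ex 555/em 632 nm.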
Sfp PPTase inh: inhibitors of Bacillus subtilis Sfp phosphopantetheinyl transferase; Biochemical Sfp PPTase activity, qHTS; Potency, µM, hits mostly inhibitors; hit rate 3.5% among 310,000; AID 1490;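 further: the enzyme is Sfp with the accession as filed and its product quenches rhodamine fluorescence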
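Step 1, compound plus 15 nM Sfp-PPTase, 15 min, room temperature. Step 2, add rhodamine-CoA (5 uM) and BHQ-2-YbbR (12.5 uM). Step 3, read 525/598 nm fluorescence at 0 and 30 min.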
Tau fluor counter: counter-screen for tau fibril formation inhibitors; tau K18 P301L Alexa594 fluorescence, heparin fibrillization; Potency, µM (doses to about 57.7 µM); hit rate 0.93% among 280,000; further: nearly all actives have a fitted effect of over 55% in size
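Human tau K18 P301L (15 uM unlabeled, 0.24 uM Alexa 594-labeled) in 100 mM sodium acetate pH 7 with 20 uM heparin, 6 hr at 37 C. ThT 30 uM added, 1 hr ambient; Alexa 594 FP and total fluorescence read at 555/632 nm.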
Each line names hits and unclear results; the compound was inactive in the other large screens; [ ] = remark or other dose. Unless noted, the call rests on the fitted dose curve; in most records, active means well fitted curve in the direction sought with a large enough effect; inconclusive means small, poorly fitted or top-dose-only effect, or another doubt; inactive means no such curve, though single readings can be large; an effect the other way counts as inactive or inconclusive.

COc1ccc(CNC(=O)c2ccc(NC(=O)N3CCSc4ncccc43)cc2)c(OC)c1	none (no result: FBPA coupling cs, Sfp PPTase inh)
COc1ccc(NC(=O)c2c(N)c(C(=O)c3ccc(C)cc3)n3ccccc23)cc1OC	none (no result: FBPA coupling cs, Sfp PPTase inh)
Cn1c(SCC(=O)c2ccc3c(c2)OCCO3)nnc1C1CC1	Sfp PPTase inh 71µM
COCCN1C=C2C(=O)C(C)(OC(=O)CCC(=O)OC)C(=O)C=C2C=C1C1CC1 (stereo not given)	FBPA coupling cs -45
Cc1ccc(N=C2NC(=O)/C(=C/c3cccnc3)S2)c(C)c1	Tau fibril ThT inconclusive
COc1ccc(C(=O)N2CCC[C@@]3(CCN(Cc4ccc(C#N)cc4)C3)C2)cc1	none (no result: Tau fibril ThT, Tau fibril FP, Tau fluor counter)
Cc1cccc(CS(=O)(=O)c2nnc([C@H](Cc3ccccc3)NC(=O)OC(C)(C)C)o2)c1	Sfp PPTase inh 17.8µM
CCCCCC1CC(CC/C(C)=N/NC(N)=O)C(=O)O1 (stereo not given)	none
COc1ccc(NC(=O)/C(Cl)=C(/Cl)S(=O)Cc2ccccc2Cl)cn1 (stereo not given)	Tau fibril ThT 8.9µM, Tau fibril FP inconclusive, Sfp PPTase inh 22µM
Cc1ccc(C(=O)c2c(C)oc3c2C(=O)C(=O)c2ccccc2-3)cc1	FBPA coupling cs -79, Tau fibril ThT 3.5µM, Tau fibril FP inconclusive, Sfp PPTase inh 50µM
CN(c1ccccc1)S(=O)(=O)c1nnc(NC(=O)c2ccccc2)s1	Tau fibril ThT inconclusive (no result: FBPA coupling cs, Sfp PPTase inh)
CC1=NN(c2ccccc2)C(=O)C1N=Nc1ccc(N)cc1 (stereo not given)	Tau fibril ThT 11µM, Tau fluor counter 16µM[quencher]
Cc1nc(N2CCCC2)c2c(C(=O)Nc3cccc(C)c3C)c(C)oc2n1	none (no result: FBPA coupling cs, Sfp PPTase inh)
COc1cc(/C=N/Nc2nc(=O)[nH]nc2C)ccc1O	Sfp PPTase inh 56µM
CCOc1ccc2c(c1)nc(SCC(=O)c1cccs1)n2C	Sfp PPTase inh inconclusive
O=C(CC(NC(=O)C(F)(F)F)c1ccccc1)Nc1nnc(CCc2ccccc2)s1 (stereo not given)	Sfp PPTase inh 18µM
O=C(Cc1ccccc1[N+](=O)[O-])NCc1ccncc1	none
COC(=O)c1ccc(Sc2ccc(C)cc2)c(N)c1	Sfp PPTase inh 50µM, Tau fluor counter inconclusive
COc1ccc(NC(=O)c2sc3nc(-c4cccnc4)ccc3c2N)cc1	none (no result: Tau fibril ThT)
CC(=O)Nc1cccc(NC(=O)CN2C(=O)CCSc3ccccc32)c1	none (no result: FBPA coupling cs, Sfp PPTase inh)
O=C(O)C1CCCCC1C(=O)Nc1nc(-c2ccc(Cl)s2)cs1 (stereo not given)	Sfp PPTase inh 22µM
Cc1ccccc1Cn1c2ccccc2c2cnn(CC(=O)NCC(C)c3ccccc3)c(=O)c21 (stereo not given)	none (no result: FBPA coupling cs, Sfp PPTase inh)
O=C(O)c1ccc(Cl)c(S(=O)(=O)Nc2ccc3cn[nH]c3c2)c1	FBPA coupling cs -71, Sfp PPTase inh inconclusive
CN1CCN(c2ccnc(-c3cccnc3)n2)CC1	none (no result: Tau fibril ThT, Tau fibril FP, Tau fluor counter)
CCOC(=O)c1c(NC(=S)N2CCOCC2)sc2c1CCN(C(=O)OCC)C2	Tau fibril ThT inconclusive, Sfp PPTase inh 50µM
O=C(NC(=S)Nc1nc2ccc(F)cc2s1)c1ccco1	Sfp PPTase inh 56µM
Cc1ccc(N2C(=O)/C(=C/c3ccco3)SC2=S)cc1	Tau fibril ThT inconclusive, Sfp PPTase inh inconclusive
CC(C)c1ccc(NC(=O)CCC(=O)NCc2ccco2)cc1	none (no result: Tau fibril ThT, Tau fibril FP, Tau fluor counter)
Cc1cccc(Cn2c(=O)n(CCC(=O)NCc3ccc4c(c3)OCO4)c(=O)c3sccc32)c1	none (no result: FBPA coupling cs, Sfp PPTase inh)
CCOC(=O)N1CCN(C(=O)c2ccc3c(SCC(=O)O)c4c(nc3c2)CCCC4)CC1	none
COc1ccc(C2CC(=O)N3CN(C4CCCCC4)CSC3=C2C#N)c(OC)c1 (stereo not given)	Tau fibril ThT 25.1µM, Tau fibril FP inconclusive (no result: FBPA coupling cs, Sfp PPTase inh)
COc1cc2cc3c(N)c(C(=O)NCc4ccco4)sc3nc2cc1OC	Tau fibril ThT 14.1µM, Tau fluor counter inconclusive
COC(=O)N/N=C/c1cc(N=Nc2ccccc2Cl)ccc1O	Tau fibril ThT 1.6µM, Tau fluor counter inconclusive
COc1cc2cc3c(N)c(C(=O)Nc4sc(C)c(C)c4C#N)sc3nc2cc1OC	Tau fibril ThT 5.01µM
CCc1ccccc1NC(=O)C(C)n1nc(-c2ccc(C)c(C)c2)ccc1=O (stereo not given)	Tau fibril ThT inconclusive (no result: FBPA coupling cs, Sfp PPTase inh)
O=C(Nc1nc2ccccc2c(=O)s1)c1ccc(F)cc1Cl	none (no result: Tau fibril ThT, Tau fibril FP, Tau fluor counter)
